Experimental data from PubChem BioAssay.
A number with no mark means an inactive call. Calls of active or inactive are those of the source.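 How the source made its calls: active means inhibition above the hit cutoff set in the earlier primary screen (cut at about 27% in these data); inactive means the rest.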

Each molecule was assayed against Protein phosphatase methylesterase 1 (Homo sapiens) (UniProt Q9Y570) (assay: human PME-1 methylesterase inhibition confirmation – biochemical, fluorescence polarization, FP-Rh probe, triplicate (AID 2171;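 further: 0% = enzyme with DMSO and 100% = wells lacking PME-1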)). Conditions: recombinant PME-1, FP-Rh probe fluorescence polarization; at 5.9 µM; stronger effect = higher value.
Protein phosphatase methylesterase 1 (Homo sapiens), sequence (Q9Y570 whole entry, looked up): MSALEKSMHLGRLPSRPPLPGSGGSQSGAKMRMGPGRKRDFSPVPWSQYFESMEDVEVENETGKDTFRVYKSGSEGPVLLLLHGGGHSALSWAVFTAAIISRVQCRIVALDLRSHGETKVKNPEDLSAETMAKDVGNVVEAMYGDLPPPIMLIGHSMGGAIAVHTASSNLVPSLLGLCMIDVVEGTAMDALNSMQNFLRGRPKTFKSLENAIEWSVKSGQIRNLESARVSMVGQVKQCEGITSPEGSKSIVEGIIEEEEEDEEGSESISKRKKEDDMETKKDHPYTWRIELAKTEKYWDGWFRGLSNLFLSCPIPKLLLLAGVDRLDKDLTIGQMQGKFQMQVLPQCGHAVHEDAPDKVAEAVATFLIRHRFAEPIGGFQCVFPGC

SMILES	inhibition
O=C(COc1ccccc1C(=O)N/N=C\c1ccc(O)c(O)c1)N/N=C/c1ccc(O)c(O)c1	-40.9%
Oc1c(Br)cc(C=Nc2ccc3nc(-c4ccccc4)[nH]c3c2)c(O)c1Br	5.82%
Oc1ccc(/C=N/Nc2cccc3cccnc23)c(O)c1	82.7% (active)
COCCN=c1scc(-c2cc(OC)c(OC)c(OC)c2)n1/N=C/c1c(C)[nH]c2ccccc12	18.7%
COc1ccccc1C(=O)NC(=S)Nc1cccc2cc(O)ccc12	17%
Cc1[nH]c2ccccc2c1CCNC(=O)c1ccc2c(c1[N+](=O)[O-])C(=O)c1ccccc1C2=O	30.9% (active)
COc1cccc(C(=O)Oc2ccc(/C=N/Nc3ccc(C(=O)O)cc3)cc2OC)c1	36.3% (active)
N#CC/C(N)=N/Nc1nc2ccccc2nc1Cc1ccccc1	-1.36%
CCOc1ccc(N=C/C=C/c2ccccc2)c(O)c1	9.57%
CCNc1cc(O)ccc1C	2.02%
COc1ccc(-c2oc(NC(=O)CCl)c(C#N)c2-c2ccc(OC)cc2)cc1	22.7%
COc1ccc(Br)cc1CNc1ccc(O)cc1	9.35%
CCCCC(=Nc1ccc(N)cc1)C1=C(O)C(C(=O)OC)C(C)(C)CC1=O (stereo not drawn)	13.4%
CC(C)=CCc1cc2c(=O)c3c(O)c4c(cc3oc2c(O)c1O)OC(C)C4(C)C (stereo not drawn)	-51.2%
Cc1nn(-c2ccccc2)c2ncc(C(=O)c3cc(Cl)ccc3O)cc12	-5.34%
Cc1ccccc1OCC(=O)NC(=S)Nc1cccc2cc(O)ccc12	20.7%
CCn1cc(C(=O)NCCCN2CCC(C)CC2)c(=O)c2cc(S(=O)(=O)N(C)C3CCCCC3)ccc21	31.6% (active)
Brc1ccc(/C=N/Nc2nc3ccccc3o2)cc1	22.2%
CCOC(=O)CSc1nc2cc3c(cc2cc1C#N)OCCO3	20.1%
CCCCN(CC)CCCNC(=O)c1cn(C)c2ccc(S(=O)(=O)N(C)C3CCCCC3)cc2c1=O	14.5%
C=CCOc1ccc(/C=N/NC(=O)c2cc3c(OC)cc(OC)cc3[nH]2)cc1	24.4%
C=CCN=c1scc(-c2ccco2)n1/N=C/c1ccc(O)c(O)c1O	-17.6%
Cc1cccc2cc(C#N)c(SCC#N)nc12	3.95%
